Data on seven molecules can be found in PubChem BioAssay (NCATS).

Structures are written as SMILES. Records with an inconclusive call do not appear. A number with no mark means an inactive call. Active and inactive are the calls of the source. The call rests on the fitted dose curve; in most records, active means well fitted curve in the direction sought with a large enough effect; inconclusive means small, poorly fitted or top-dose-only effect, or another doubt; inactive means no such curve, though single readings can be large; an effect the other way counts as inactive or inconclusive.

Test [1] deals with Zika virus NS2B-NS3 protease (unlinked complex). Description: Confirmatory screen GU AMC qHTS for Zika virus inhibitors (AID 1347153). Further: potency means the concentration at half of the fitted maximal effect; nearly all actives have a fitted effect of over 70% in size. The settings on record: Recombinant NS2B-NS3 protease, AMC substrate fluorescence. In short, it runs like this: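 Noncovalent NS2B hydrophilic domain/NS3 protease complex (25 nM) in 10 mM Tris-HCl pH 8.0, 0.01% Tween 20 was preincubated 15 min at room temperature with compounds. Then 10 µM AMC substrate (Km 18.3 µM) was added; fluorescence was read over 15 min and fitted to a 4-parameter Hill equation.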
A general note: In qHTS, concentration-response curves come from the screen itself.

Test [2] is described as follows: ZIKV-mCherry secondary qHTS for Zika virus inhibitors (AID 1347158). Further: potency means the concentration at half of the fitted maximal effect. To be noted: Vero cells, ZIKV-mCherry infection imaging, 48-72 h. In a few lines:
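Percent infection is the share of Hoechst-identified Vero nuclei with mCherry signal above 450 RFU (3 SD over negative controls). Cells were infected with recombinant ZIKV-mCherry at MOI 1 after compound addition and imaged 48–72 h later.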

Test [3] can be described thus: Confirmatory screen GU Rhodamine qHTS for Zika virus inhibitors qHTS (AID 1347157). Further: potency means the concentration at half of the fitted maximal effect; nearly all actives have a fitted effect of over 70% in size. The settings on record: purified enzyme assay, Rhodamine110 substrate fluorescence, 15 min. In a few lines: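 A qHTS format was used, with compound concentrations ranging up to 114 microM. Each compound was preincubated with 25 nM NS2B-NS3 protease, and the substrate was then added at 1.5 microM. Curves were fitted with a 4-parameter Hill model.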

Test [4] relates to Zika virus NS2B-NS3 protease (unlinked complex). Description: Primary screen GU Rhodamine qHTS for Zika virus inhibitors: Unlinked NS2B-NS3 protease assay (AID 1347159). Further: on the % scale 0 is the no-effect control and ±100 the full control effect; nearly all actives have a fitted effect of over 60% in size. The settings on record: Recombinant ZIKV NS2B-NS3 protease, Rhodamine110 substrate fluorescence; series mostly up to 107 µM. In short, it runs like this:
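Buffer 10 mM Tris-HCl pH 8.0, 0.01% Tween 20. Unlinked protease 25 nM; compound preincubation 15 min, RT, protected from light. Substrate Rhod110, 1.5 microM; ~15% conversion in 15 min.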

Turning to `O=c1c(C2CC(c3ccc(-c4ccc(Br)cc4)cc3)Cc3ccccc32)c(O)sc2ccccc12` (centres undefined), the Potency in test [1] was 12.1 µM (active).
`O=C(Nc1ccc(Br)cc1)c1cc(Br)cc(Br)c1O`: the figures for the Potency in test [1] and in test [2] were 21.5 µM (active) and 8.91 µM (active), respectively.
For `O=C1OC(c2ccc(O)c(S(=O)(=O)O)c2)(c2ccc(O)c(S(=O)(=O)O)c2)c2c(Br)c(Br)c(Br)c(Br)c21`, the Potency in test [3] is 3.16 µM (active).
As to `CC(NC(C)(C)C)C(=O)c1cccc(Cl)c1` (centres undefined), the result in test [4] was inactive.
Still for that read-out and setting: then `CC(C)N(CCC(C(N)=O)(c1ccccc1)c1ccccn1)C(C)C` (centres undefined), with “inactive”.
Regarding `CC(=O)OCC1=C(C(=O)O)N2C(=O)[C@@H](N)[C@H]2SC1`, the Potency in test [3] is 22.1 µM (active). The outcome in test [4] was inactive.
As to `C=CCN1C[C@H](C)N([C@H](c2ccc(C(=O)N(CC)CC)cc2)c2cccc(OC)c2)C[C@H]1C`, the activity change, negative = inhibition in test [4] was -8.84% [at 19.1 µM].
